From PubChem BioAssay
Rows were chosen to be rich in hits. Some 13% of all compounds tested hit in one or more screens of this group.
USP17 inh = inhibitors of human USP17 deubiquitinase; A8MUK1; purified USP17, Ub-rhodamine cleavage fluorescence, 3 h; inhibition, % at 50 µM; actives 6.5% (n = 47,000)
USP10 block = inhibitors of human USP10 deubiquitinase; Q14694; purified USP10, Ub-rhodamine fluorescence, 60 min; inhibition, % at 20 µM; actives 1.1% (n = 47,000); AID 1645856
USP30 block = human USP30 deubiquitinase inhibition; purified USP30, Ub-rhodamine cleavage fluorescence; inhibition, % at 25 µM; actives 5.3% (n = 47,000); AID 1645860
OTUD3 inh = blocks human OTUD3 ubiquitin-rhodamine cleavage. inhibition, % at 25 µM. Q5T2D3. actives 0.7% (n = 47,000). purified OTUD3, Ub-rhodamine fluorescence, 2 h. AID 1645858
USP8 inh = blocks human USP8 ubiquitin-rhodamine cleavage. actives 4.2% (n = 47,000). AID 1645853. P40818. inhibition, % at 20 µM. purified USP8, Ub-rhodamine cleavage fluorescence, 30 min
Target sequence (P40818 whole entry, looked up): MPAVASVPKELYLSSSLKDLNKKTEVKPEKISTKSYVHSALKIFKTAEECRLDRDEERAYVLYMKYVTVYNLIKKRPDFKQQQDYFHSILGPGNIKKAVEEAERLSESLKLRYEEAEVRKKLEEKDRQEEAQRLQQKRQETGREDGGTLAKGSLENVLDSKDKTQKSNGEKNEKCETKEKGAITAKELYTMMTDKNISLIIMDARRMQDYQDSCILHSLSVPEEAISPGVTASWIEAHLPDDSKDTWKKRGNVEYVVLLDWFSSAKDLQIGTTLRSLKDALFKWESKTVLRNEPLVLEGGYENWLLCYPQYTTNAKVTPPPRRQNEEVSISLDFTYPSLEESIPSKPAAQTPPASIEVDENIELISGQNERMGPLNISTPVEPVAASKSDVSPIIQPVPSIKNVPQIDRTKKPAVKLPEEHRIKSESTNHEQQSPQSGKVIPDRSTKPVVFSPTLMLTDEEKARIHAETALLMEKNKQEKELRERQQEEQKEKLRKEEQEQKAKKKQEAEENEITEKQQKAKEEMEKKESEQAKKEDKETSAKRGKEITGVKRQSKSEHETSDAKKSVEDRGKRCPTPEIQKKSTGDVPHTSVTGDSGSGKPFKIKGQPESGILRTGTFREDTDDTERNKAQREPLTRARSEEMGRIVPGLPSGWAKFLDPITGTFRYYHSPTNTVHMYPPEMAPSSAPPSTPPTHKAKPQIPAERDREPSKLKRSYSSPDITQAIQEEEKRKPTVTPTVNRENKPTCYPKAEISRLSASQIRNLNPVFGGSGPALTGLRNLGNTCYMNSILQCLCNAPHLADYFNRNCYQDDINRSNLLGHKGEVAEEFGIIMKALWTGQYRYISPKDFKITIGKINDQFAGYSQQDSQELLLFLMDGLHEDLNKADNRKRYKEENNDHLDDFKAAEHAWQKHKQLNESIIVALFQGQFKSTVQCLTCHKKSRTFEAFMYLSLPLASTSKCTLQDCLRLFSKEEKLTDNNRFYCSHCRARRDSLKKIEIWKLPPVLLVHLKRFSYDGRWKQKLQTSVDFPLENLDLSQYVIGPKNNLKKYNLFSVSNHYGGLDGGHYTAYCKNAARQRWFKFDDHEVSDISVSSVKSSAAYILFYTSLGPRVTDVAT
USP28 inh = blocks human USP28 ubiquitin-rhodamine cleavage; Q96RU2; purified USP28, Ub-rhodamine cleavage fluorescence, 30 min; inhibition, % at 25 µM; actives 3% (n = 47,000); AID 1645857
Hits are given with their value; i = inactive; nt = not tested or not shown. No stated cut-off is given here; in the data, active means inhibition above about 30%; inactive means the rest.

SMILES	USP17 inh	USP10 block	USP30 block	OTUD3 inh	USP8 inh	USP28 inh
Cc1ccccc1NC(=O)CSc1nnc2ccc(C(=O)NCc3ccccc3)cn12	i	i	i	i	45	i
O=C(Oc1coc(CSc2ncccn2)cc1=O)c1ccccc1Cl	i	i	i	i	i	i
O=C(Nc1ccc(F)c(Cl)c1)c1ccc(N2CCCC2)nn1	i	i	i	i	i	i
O=C(COc1ccc(Cl)cc1)Nc1onc2c1CCCC2	50	i	56	i	i	i
COc1ccc(-c2nc3ccccc3c(C(=O)NCCN3CCOCC3)c2C)cc1	i	i	i	i	i	i
C[C@H]1CCCC(=O)CCCCCc2cc(OCc3ccccc3)cc(O)c2C(=O)O1	i	i	32	i	i	i
Cc1c(C(=O)NCCC(C)C)nnn1-c1cccc2c1CCN(C1CCOCC1)C2	i	i	i	i	i	i
NS(=O)(=O)c1ccc(Cl)c(C(=O)OCc2csc(Nc3ccccc3)n2)c1	i	i	i	i	i	71
COc1cccc(CNC(=O)c2ccc3c(c2)NC(=O)C2CCCN32)c1OC (centres undefined)	54	i	i	i	70	i
Cc1[nH]c2ccc(F)cc2c(=O)c1CN1CCCCC1	i	i	i	i	i	i
Cc1c(OCc2ccccc2)noc1C1CCN(C(=O)CCN)CC1	i	i	i	i	i	41.0
COc1ccc(C(=O)Nc2ccc(C(=O)OCc3cc(=O)n4ccsc4n3)cc2)cc1	38	i	nt	i	i	nt
Cc1ccc(NC(=O)c2ccc3nn(CC(=O)Nc4ccc(F)cc4F)c(=O)n3c2)cc1	68	i	i	i	57	i
Cc1cn2c3c(=O)n(C)c(=O)n(C)c3nc2n1Cc1cccc2ccccc12	i	i	48	i	i	i
O=C1CC(c2ccccc2)Cc2nc(NCc3ccco3)ncc21 (centres undefined)	i	i	i	i	i	i
C=C1Nc2ccccc2C(=O)N1c1cccc(NC(=O)c2ccc(C)c(C)c2)c1	i	i	i	30.2	i	i
Cc1nc2cc(N3CC(C(=O)NCc4ccccc4)CC3=O)ccc2o1 (centres undefined)	i	i	i	i	i	i
Cn1c(=O)c2c(SCC(=O)N3CCCC3)nc(-c3ccccc3Cl)nc2n(C)c1=O	i	i	i	i	i	i
O=C(NCc1ccc(F)cc1)c1noc2c1CCc1sccc1-2	i	i	i	i	i	i
O=S(=O)(NNc1nc2ccccc2nc1C(F)(F)F)c1ccc(Br)cc1	i	i	36.4	i	i	i
COc1cc(C(=O)Nc2ccc3c(c2)OCCO3)ccc1OCC(=O)Nc1ccc(F)cc1	36	i	i	i	i	i
N#Cc1cccc(NC(=O)N2CCc3nc4ccccc4n3CC2)c1	i	i	32.7	i	i	i
CCCc1cc(C2CCCN2C(=O)c2cc(-c3ccccc3)on2)no1 (centres undefined)	i	i	i	i	i	i
COc1ccc(CCNC(=O)c2cc3c(s2)-c2ccccc2OC3)cc1	37	i	nt	i	i	nt
CCN1CCN(c2ccc(NC(=O)COc3ccccc3C)cc2)CC1	i	i	i	i	i	i
SMILES	USP17 inh	USP10 block	USP30 block	OTUD3 inh	USP8 inh	USP28 inh
CCc1ccc(NC(=O)Cn2c(=O)n(Cc3ccccc3)c(=O)c3nn(CC)cc32)cc1	73.4	56.2	77.7	i	98.2	i
O=C(Cn1cc(C(=O)c2ccccc2)c(=O)c2cc3c(cc21)OCCO3)Nc1ccc(F)cc1	i	i	i	i	i	i
CC(C)(C)c1nn(-c2ccccc2)c2[nH]c(=O)c(CNCc3ccc4c(c3)OCO4)cc12	i	i	i	i	80.5	i
COC(=O)CC1CC2=C(C(=O)c3c(O)cccc3C2=O)C(C)O1 (centres undefined)	42	i	i	i	i	40
CCc1ccc(NC(=O)COC(=O)c2n[nH]c3ccccc23)cc1	71	i	i	i	i	43
COc1cc(Cl)c(C)cc1NC(=O)Cc1cn2cc(F)ccc2n1	i	i	i	i	i	i
COc1cccc2[nH]c(C(=O)Nc3ccc4c(c3)OCCO4)cc12	i	i	i	i	i	i
COc1cccc(CC(=O)NC2CCN(c3ccccc3)C2=O)c1 (centres undefined)	i	i	i	i	i	i
COc1ccc(CNc2nc3cc(C)ccc3cc2-c2noc(C)n2)cc1	nt	i	i	i	i	i
CC(=O)c1ccc(NC(=O)CN2CCCc3ccccc32)cc1	i	i	i	i	i	i
O=C(Nc1ccc(F)cc1)c1c(O)c2cnn(Cc3ccccc3)c2[nH]c1=O	i	i	i	i	42.0	i
CCn1cc2nc(SCC(=O)NC3CCCC3)n(Cc3ccccc3)c(=O)c2n1	i	i	i	i	i	i
COc1ccc2nc(NC(=O)c3cc4ccc5cccnc5c4[nH]3)sc2c1	i	32.7	i	i	79.9	i
COc1ccc(NC(=O)CSc2ccc(F)cc2)cc1	i	i	33.6	i	i	i
O=C(NCc1csc2ccccc12)c1cc(F)cc2c1OCOC2	i	i	i	i	i	i
O=C(C1CCC1)N1CCCC1c1ccnc(Nc2cnccn2)n1 (centres undefined)	i	i	i	i	44	i
Cc1ccc2nc(CCc3cccc(NC(=O)c4ccc(C#N)cc4)c3)[nH]c2c1	i	i	i	i	i	i
O=C(Nc1ccccc1F)NC1CCN(c2ccc(F)cc2)C1=O (centres undefined)	51	i	80	i	i	i
CC(=O)Nc1ccc(N2C(=O)c3cc(-c4ccco4)nn3CC2(C)C(=O)NCc2ccc(F)cc2)cc1 (centres undefined)	i	i	i	i	39	i
CCCc1cc(C2CCCN2C(=O)c2cc(-c3ccccc3)no2)no1 (centres undefined)	i	i	32.0	i	i	i
C=C(NC(=O)C(=C)NC(=O)c1ccc2c(n1)-c1coc(n1)C(=C)NC(=O)C(=C)NC(=O)c1nc(oc1C)C(=C)NC(=O)C(C(C)(C)O)NC(=O)C(=C)NC(=O)c1nc(oc1C)/C(=C/C)NC(=O)C(C(C)O)NC(=O)c1csc-2n1)C(N)=O (centres undefined)	36	i	i	i	i	i
COC(=O)c1ccc(NC(=O)CCc2nnc3ccc(N4CCOCC4)nn23)cc1	31	i	i	i	i	i
O=C(COc1cccc(N2CCCC2=O)c1)Nc1ccc2c(c1)OCCO2	i	i	i	i	i	36
O=C(CCC(=O)N1CCOc2ccccc21)Nc1cc(F)ccc1F	i	i	i	i	i	i
Cc1ccc(-c2cnc(C3CC3)o2)cc1S(=O)(=O)Nc1ccc(F)c(Cl)c1	66	39	i	i	i	i
